{"source": "PubChem BioAssay AID2320", "about": "(National Center for Advancing Translational Sciences (NCATS), 2010)", "note": "Records with an inconclusive call do not appear. A call without a number means that no potency is given here. Active and inactive are the calls of the source. Calls follow the shape of the full dose curve. Potency is read from the fitted curve at half-maximal effect.", "data": [{"test": "A qHTS for Small Molecule Inhibitors of Shiga Toxin (Confirmatory); also: nearly all actives have a fitted effect of over 75% in size", "details": "Cell-based Shiga toxin protection reporter assay; series mostly up to 38.3 µM", "values": [{"smiles": "Cc1c(NC(=O)c2ccc3c(c2)OCO3)cccc1-c1nc2ccccc2o1", "Potency": "20 µM (active)"}, {"smiles": "Cc1cc(NC(=O)/C=C/c2ccc(Br)cc2)no1", "Potency": "8.95 µM (active)"}, {"smiles": "COC(=O)c1ccc(NC(=O)Cc2ccc(F)cc2)cc1", "Potency": "5.65 µM (active)"}, {"smiles": "COc1ccc(N2CCN(Cc3csc(C)c3-c3ccc(C)cc3)CC2)cc1", "Potency": "inactive"}, {"smiles": "CON(C)S(=O)(=O)c1cccc(C(=O)NC2CCSc3ccccc32)c1", "note": "(stereo not given)", "Potency": "inactive"}, {"smiles": "CCCC(=O)Nc1cnc(NC(=O)c2cccc(F)c2)cc1C", "Potency": "0.711 µM (active)"}, {"smiles": "Cc1ccc2c(N)[nH]nc2n1", "Potency": "inactive"}, {"smiles": "CCOC(=O)C1CCCN(c2nc3ccccc3nc2C(C#N)C(=O)OCC)C1", "note": "(stereo not given)", "Potency": "inactive"}, {"smiles": "CN(C)C(CNC(=O)CCC(=O)c1ccc(Br)cc1)c1ccccc1", "note": "(stereo not given)", "Potency": "inactive"}, {"smiles": "NNC(=O)c1ccc(NS(=O)(=O)c2ccc(Br)cc2)cc1", "Potency": "inactive"}, {"smiles": "Cc1nonc1OCCCNc1ccc([N+](=O)[O-])cc1Cl", "Potency": "12.6 µM (active)"}, {"smiles": "Cc1cc(NC(=O)CSc2nc3ccsc3c(=O)n2Cc2ccccn2)n[nH]1", "Potency": "25.2 µM (active)"}, {"smiles": "CCOC(=O)Cc1csc(NC(=O)CSc2ncnc3c2cnn3-c2ccc(OC)cc2)n1", "Potency": "5.04 µM (active)"}, {"smiles": "COc1ccc(-c2cc(-c3ccccc3O)[nH]n2)cc1OC", "Potency": "2.25 µM (active)"}, {"smiles": "CC1CCc2sc(C(=O)NN)cc2C1", "note": "(stereo not given)", "Potency": "inactive"}, {"smiles": "Cc1ccc2c(CN3CCCCC3C)cc(=O)oc2c1C", "note": "(stereo not given)", "Potency": "0.01 µM (active)"}, {"smiles": "COCCCNC(=O)NC(=O)c1ccccc1", "Potency": "inactive"}, {"smiles": "O=C(NNC(=O)c1nc(Cl)ccc1Cl)c1ccc(F)cc1", "Potency": "inactive"}, {"smiles": "COc1cc2c(c(OC)c1OC)-c1c(cc(OC)c(OC)c1OC)C[C@](C)(O)[C@@H](C)C2", "Potency": "inactive"}, {"smiles": "CC(=O)c1ccc(-c2cccc([C@H]3[C@@H]4C=CC[C@@H](C)[C@@H]4C(=O)N3Cc3ccccc3)c2)cc1", "Potency": "inactive"}]}]}
